From PubChem
NOMO-1 viab: NOMO-1 AML cell viability reduction, primary screen, STK33 inhibitor project, CellTiter-Glo luminescence; NOMO-1 AML viability, 72 h; inhibition, % (no concentration beside the values); actives 7.5% (n = 37,000); in the data active = inhibition above about 80%; inconclusive = no clear call, values can overlap the other calls
MITF inh: inhibitors of MITF, primary screen, MITF inhibitor project, cell-based, luminescence; TRPM1 promoter luciferase, 24 h; inhibition, % (concentration not given with the values); actives 0.28% (n = 37,000); AID 2240, 2010; in the data active = inhibition above about 85%; inconclusive = no clear call, values can overlap the other calls; inactive = below about 68%;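 also: human melanocyte line stably carrying TRPM1 promoter luciferase reporter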
Shh pathway inh: Hedgehog pathway signaling inhibitors, primary screen, luminescence, Shh-LIGHT2 cells, Gli-luciferase; Shh-LIGHT2 Gli-luciferase reporter, 30 h; inhibition, % (concentration not given with the values); actives 2.1% (n = 22,000); AID 2313, 2010;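 active = mean inhibition across valid replicates above about 65%, limit read from the data; inconclusive = mean under the limit, yet half or more replicates past it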;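 also: pathway switched on by Shh-conditioned medium diluted 1 in 25 in low serum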
Numbers stand for hits; n = inactive; u = inconclusive; x = not tested or not shown. Rows were chosen to be rich in hits. Some 8.1% of all compounds tested hit in one or more screens of this group.

SMILES | NOMO-1 viab | MITF inh | Shh pathway inh
COc1ccc(CCn2c(=S)[nH]c3cc(C(F)(F)F)ccc32)cc1OC | n | n | n
COc1ccc(CN(C)C[C@H]2Oc3ccc(NC(=O)Nc4ccc(C(F)(F)F)cc4)cc3C(=O)N([C@@H](C)CO)C[C@@H]2C)cc1 | 113 | n | n
CC1=CC(c2ccoc2)c2c(oc(N)c(C#N)c2=O)S1 (centres undefined) | n | n | n
CC1CC(=O)C2=C(C1)C(Cl)C(O)C1(O)C2C(=O)c2cccc(O)c2C1O (centres undefined) | 101.3 | n | n
C[C@H](CO)N1C[C@H](C)[C@H](CN(C)Cc2ccc(Oc3ccccc3)cc2)Oc2ccc(NC(=O)Cc3cn(C)c4ccccc34)cc2CC1=O | n | n | n
Cc1ccc(C(=O)CSc2nc(C)nc3sc4c(c23)CCCC4)cc1 | n | n | x
CCOc1ccc(-n2c(SCC(=O)N3CCOCC3)nnc2-c2ccncc2)cc1 | n | n | x
Nc1nc(Cc2ccc(F)cc2F)no1 | n | n | n
C[C@H](CO)N1C[C@H](C)[C@@H](CN(C)Cc2ccc(Oc3ccccc3)cc2)Oc2c(NC(=O)C3CCCCC3)cccc2C1=O | 88 | n | n
Cn1cnnc1SCC(=O)N1c2ccccc2Sc2ccc(C(F)(F)F)cc21 | n | n | x
CS(=O)(=O)N(CC(=O)Nc1ccc(Cl)c(C(F)(F)F)c1)c1cccc([N+](=O)[O-])c1 | n | n | x
C[C@@H]1CN([C@H](C)CO)C(=O)Cc2cc(NC(=O)Nc3ccc(C(F)(F)F)cc3)ccc2O[C@@H]1CN(C)C | n | n | n
CC1OC(OCC2OC(OCC3(C)C(O)CCC4(C)C3CCC3(C)C4CCC4C5=CC(C)(C)CCC5(C(=O)O)CCC43C)C(O)C(O)C2O)C(O)C(O)C1O (centres undefined) | n | n | n
O=C(CSc1nc2sc3c(c2c(=O)[nH]1)CCCC3)Nc1ccc(Cl)cc1 | n | n | x
COc1cccc(C(=O)NC(c2ccc([N+](=O)[O-])cc2)c2c(O)ccc3ccccc23)c1 (centres undefined) | 114 | n | x
COc1cccc(OC)c1C(=O)NCCCO | n | n | x
COc1ccc(C(=O)CC2(O)C(=O)N(CCCC#N)c3ccccc32)c(OC)c1 (centres undefined) | n | n | x
CC1C(=O)C(=O)[C@@H]2O[C@@H]2C1=O (some centres undefined) | 95.7 | n | u
C[C@@H]1CN([C@H](C)CO)C(=O)c2cccc(NC(=O)c3nc4ccccc4s3)c2O[C@H]1CN(C)CC1CCCCC1 | 116 | n | n
COc1ccc(C(=O)n2nc(-c3ccc(Cl)cc3)nc2NCc2ccco2)cc1OC | n | n | x
COC(=O)c1c(NC(=S)Nc2ccc(S(=O)(=O)NC34CC5CC(CC(C5)C3)C4)cc2)sc(C(=O)N(C)C)c1C | n | n | x
c1ccc(C2C3=C(CCCC3)SC3=C2CCCC3)cc1 | 98 | n | n
C[C@@H]1CN([C@H](C)CO)C(=O)Cc2cc(NC(=O)CCN3CCOCC3)ccc2O[C@H]1CN(C)Cc1ccccc1 | n | n | n
C[C@H]1CN([C@@H](C)CO)C(=O)c2cc(NC(=O)NC3CCCCC3)ccc2O[C@H]1CN(C)S(=O)(=O)c1ccccc1 | n | n | n
C[C@@H]1CN([C@@H](C)CO)C(=O)c2cccc(NC(=O)Nc3ccc(C(F)(F)F)cc3)c2O[C@@H]1CN(C)Cc1ccccc1 | 88.8 | n | n
SMILES | NOMO-1 viab | MITF inh | Shh pathway inh
C[C@H](CO)N1C[C@H](C)[C@@H](CN(C)Cc2ccc(-c3ccccc3)cc2)Oc2ccc(NC(=O)Nc3ccc4c(c3)OCO4)cc2C1=O | 120 | n | n
CC(=O)OC[C@]12[C@H](OC(C)=O)[C@H](OC(C)=O)[C@@H]3[C@@H](OC(C)=O)[C@@]14O[C@@]3(C)COC(=O)c1ncccc1CC[C@H](C)C(=O)O[C@@H]([C@H](O)[C@@H]2OC(=O)c1ccccc1)[C@]4(C)O | 117.1 | n | n
O=C(Nc1cccc(Br)c1)c1cccc2c1C(=O)c1ccccc1-2 | 102 | n | x
CC1CCN(C(=O)c2cc(Cl)ccc2Cl)CC1 | n | n | n
C[C@H](CO)N1C[C@H](C)[C@H](CN(C)Cc2ccc(Cl)c(Cl)c2)Oc2ccc(NC(=O)c3ccncc3)cc2C1=O | n | n | 86
C[C@@H]1CN([C@H](C)CO)C(=O)c2cccc(N(C)C)c2O[C@H]1CN(C)Cc1ccccc1 | n | n | n
COc1ccc(S(=O)(=O)NCC2CCCO2)cc1-c1nnc2c3ccccc3c(C)nn12 (centres undefined) | n | n | x
O=C1C(=O)N(CC2CCCO2)C(c2cccc(Oc3ccccc3)c2)C1C(=O)c1ccco1 (centres undefined) | n | n | x
Cc1cc(C(=O)N(c2ccccc2)C(C)C2CC2)c(Cl)cc1Cl (centres undefined) | 133.5 | n | n
COc1ccc(CN(C)C[C@H]2Oc3ccc(NS(=O)(=O)c4ccc(F)cc4)cc3CC(=O)N([C@H](C)CO)C[C@H]2C)cc1 | n | n | x
C[C@H]1CN([C@@H](C)CO)C(=O)Cc2cc(NS(=O)(=O)c3ccc(F)cc3)ccc2O[C@@H]1CN(C)Cc1ccc(C(F)(F)F)cc1 | 90 | n | n
C[C@H](CO)N1C[C@H](C)[C@H](CN(C)Cc2ccc(-c3ccccc3)cc2)Oc2c(NC(=O)c3nc4ccccc4s3)cccc2C1=O | u | n | n
C[C@H]1CN([C@@H](C)CO)C(=O)Cc2cc(NC(=O)Nc3ccc(C(F)(F)F)cc3)ccc2O[C@@H]1CN(C)CC1CC1 | n | n | n
C[C@H](CO)N1C[C@H](C)[C@@H](CN(C)C(=O)Nc2cccc3ccccc23)Oc2c(NC(=O)c3nc4ccccc4s3)cccc2C1=O | 99 | n | n
O=C(Oc1ccc(N(Cc2cccs2)C2=NS(=O)(=O)c3ccccc32)cc1)c1ccccc1 | n | n | n
C[C@@H]1CN([C@H](C)CO)C(=O)Cc2cc(NC(=O)Nc3ccc(C(F)(F)F)cc3)ccc2O[C@H]1CN(C)CC1CCCCC1 | 116.4 | n | n
COc1ccc(NC(=O)Nc2ccc3c(c2)C(=O)N([C@@H](C)CO)C[C@H](C)[C@@H](CN(C)Cc2ccc(-c4ccccc4)cc2)O3)cc1 | 81.9 | n | x
C[C@@H]1CN([C@H](C)CO)C(=O)c2cccc(NC(=O)c3nc4ccccc4s3)c2O[C@@H]1CN(C)S(=O)(=O)c1ccc(Cl)cc1 | n | n | n
CC(=O)c1cccc(N(CC(=O)Nc2ccc(C)cc2)S(C)(=O)=O)c1 | n | n | x
COc1ccc(NC(=O)Nc2ccc3c(c2)C(=O)N([C@@H](C)CO)C[C@@H](C)[C@@H](CN(C)Cc2ccc(Cl)c(Cl)c2)O3)cc1 | n | n | x
Cc1ccc(-c2nc3ccccc3[nH]2)cc1NC(=O)COc1cccc([N+](=O)[O-])c1 | n | n | x
COc1ccccc1N(CC(=O)O)S(=O)(=O)c1ccccc1 | n | n | x
O=S1(=O)C=C2C(C1)SC(=S)N2C1CCS(=O)(=O)C1 (centres undefined) | n | n | n
C[C@@H]1[C@H]2[C@H](O[C@@H]3O[C@H](CO)[C@@H](O)[C@H](O)[C@H]3O)OC=C(C(=O)O)[C@H]2C[C@@H]1OC(=O)/C=C/c1ccc(O)cc1 | x | x | n
